Results filed as inconclusive are left out. Where a call stands in place of a potency, no number is given. Calls of active or inactive are those of the source. Unless noted, the call rests on the fitted dose curve; in most records, active means well fitted inhibition curve with a large enough effect; inconclusive means small, poorly fitted or top-dose-only effect; inactive means flat fitted curve, though single readings scatter. Where a SMILES comes first, the peptide text is derived from it.
Target: Mitogen-activated protein kinase 10 (Mus musculus) (UniProt Q61831)
Test: JNK3 AlphaScreen Assay (AID 530; active means well fitted curve in either direction with a large enough effect, not every such curve was filed as active;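 further: kinase came from lysate of stimulated human HepG2 cells; signal reports phosphorylation of biotinylated GST-cJun 1-79 at Ser73 with 10 µM ATP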)
Settings: JNK3 lysate, c-Jun phosphorylation; series mostly up to 57.1 µM
In short: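 Phosphorylation of biotinylated GST-cJun(1-79) at Ser73 is measured by AlphaScreen proximity luminescence. Enzyme is JNK3 in HepG2 lysates activated with interleukin-1beta and tumor necrosis factor alpha; ATP is 10 uM final.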

| SMILES | outcome |
| --- | --- |
| CNc1ccc2oc(C[C@H]3O[C@]4(CC[C@H]3C)O[C@H]([C@H](C)C(=O)c3ccc[nH]3)[C@H](C)C[C@H]4C)nc2c1C(=O)O | inactive |
| C[C@H]1C[C@H](C)C(=O)[C@@H]([C@H](O)CC2CC(=O)NC(=O)C2)C1 | inactive |
| C=CCN1C[C@H](C)N([C@H](c2ccc(C(=O)N(CC)CC)cc2)c2cccc(O)c2)C[C@H]1C | inactive |

Target: DNA dC->dU-editing enzyme APOBEC-3G (Homo sapiens) (UniProt Q9HC16)
Test: qHTS for inhibitors of Vif-A3G interactions: Validation (AID 588379)
Settings: Vif-A3G protein interaction assay; series mostly up to 46.1 µM
In short: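 Yellow fluorescence (Ex 488, Em 500-530) of Vif-coexpressing HeLa A3G-eYFP cells, scanned by Acumen cytometer, reports blocked A3G degradation. Cells plated at 700/well overnight at 37 deg C before compound addition, then a further overnight compound incubation at 37 deg C.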

Chain of DNA dC->dU-editing enzyme APOBEC-3G (Homo sapiens) (Q9HC16 whole entry, looked up): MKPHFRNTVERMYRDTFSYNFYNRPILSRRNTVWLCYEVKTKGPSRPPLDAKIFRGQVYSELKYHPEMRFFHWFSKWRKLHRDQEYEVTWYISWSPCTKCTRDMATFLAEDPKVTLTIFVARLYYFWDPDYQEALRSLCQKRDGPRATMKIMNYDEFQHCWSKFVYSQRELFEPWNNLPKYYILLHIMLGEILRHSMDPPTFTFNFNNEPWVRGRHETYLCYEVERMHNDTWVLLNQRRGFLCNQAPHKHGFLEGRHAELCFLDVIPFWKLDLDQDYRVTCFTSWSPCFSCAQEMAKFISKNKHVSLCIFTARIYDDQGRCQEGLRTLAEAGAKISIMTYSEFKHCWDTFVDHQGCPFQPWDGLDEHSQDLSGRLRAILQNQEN

| SMILES | Potency |
| --- | --- |
| CNc1ccc2oc(C[C@H]3O[C@]4(CC[C@H]3C)O[C@H]([C@H](C)C(=O)c3ccc[nH]3)[C@H](C)C[C@H]4C)nc2c1C(=O)O | inactive |
| C[C@H]1C[C@H](C)C(=O)[C@@H]([C@H](O)CC2CC(=O)NC(=O)C2)C1 | inactive |
| C=CCN1C[C@H](C)N([C@H](c2ccc(C(=O)N(CC)CC)cc2)c2cccc(O)c2)C[C@H]1C | inactive |

Test system: Zika virus NS2B-NS3 protease
Test: Primary screen GU AMC qHTS for Zika virus inhibitors (AID 1347154); further: nearly all actives have a fitted effect of over 70% in size; further: potency means the concentration at half of the fitted maximal effect
Settings: Zika NS2B-NS3 unlinked protease, AMC fluorogenic substrate; series mostly up to 54.1 µM
In short: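 Unlinked Zika NS2B hydrophilic domain/NS3 protease domain noncovalent complex (25 nM final) in 10 mM Tris-HCl pH 8.0, 0.01% Tween 20, with AMC peptide substrate. Fluorescence (ex 340, em 450 nm) change over 15 min, room temperature; percent inhibition fitted to 4-parameter Hill equation.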

| SMILES | activity change, negative = inhibition | Potency |
| --- | --- | --- |
| NC(=O)[C@@H]1CCCN1C(=O)[C@H](Cc1ccccc1)NC(=O)[C@@H]1CCCN1C(=O)[C@@H](N)Cc1ccc(O)cc1 (H-YPFP-NH2) | 12.8% [at 6.83 µM] (inactive) | – |
| CC1CC2CCC(O2)C(C)C(=O)OC(C)CC2CCC(O2)C(C)C(=O)OC(C)CC2CCC(O2)C(C)C(=O)OC(C)CC2CCC(O2)C(C)C(=O)O1 (stereo unspecified) | – | inactive |
| O[C@@H]1CCCN2C[C@@H](O)[C@@H](O)C12 (stereo partly specified) | – | inactive |
| O=C(O)/C=C/CO | – | inactive |
| N#CC(C#N)=Cc1cc(O)c(O)c([N+](=O)[O-])c1 | – | inactive |
| CC1CCC2C(C)C(=O)OC3O[C@]4(C)CCC1[C@@]32OO4 (stereo partly specified) | – | inactive |
| CNc1ccc2oc(C[C@H]3O[C@]4(CC[C@H]3C)O[C@H]([C@H](C)C(=O)c3ccc[nH]3)[C@H](C)C[C@H]4C)nc2c1C(=O)O | – | inactive |
| Cc1ccc2c(c1)Cc1c(C(=O)NC3CCCCC3)nn(-c3ccc(Cl)cc3Cl)c1-2 | – | inactive |
| COC[C@H]([C@@H](O)[C@@H](O)C(=O)NCC[C@@H](C)c1nc(/C=C/C[C@H]2OC3(C[C@H](O)[C@H]2C)OC([C@@H](C[C@@H](O)[C@@H](C)[C@@H](O)[C@@H](C)/C=C(C)/C(C)=C/C=C/C(C)=C\C#N)OC)[C@@H](OP(=O)(O)O)C3(C)C)co1)N(C)C (stereo partly specified) | 9.25% [at 4.99 µM] (inactive) | – |
| CCCCC/C=C\C/C=C\C/C=C\CCCCCCC(=O)NCCO | 14.4% [at 6.83 µM] (inactive) | – |
| CCCCCCCCCCCCCCCCOC[C@H](COP(=O)([O-])OCC[N+](C)(C)C)OC(C)=O | -0.0514% [at 6.83 µM] (inactive) | – |
| C[C@H](NC(=O)[C@@H](N)Cc1ccc(O)cc1)C(=O)N[C@@H](Cc1ccccc1)C(=O)N[C@@H](Cc1ccccc1)C(N)=O (H-YAFF-NH2) | 0.112% [at 6.83 µM] (inactive) | – |
| C[C@H]1C[C@H](C)C(=O)[C@@H]([C@H](O)CC2CC(=O)NC(=O)C2)C1 | – | inactive |
| CN(CC(=O)N[C@H](CO)Cc1ccccc1)C(=O)[C@H](CCS(C)=O)NC(=O)[C@@H](N)Cc1ccc(O)cc1 (stereo partly specified) (HELM PEPTIDE1{Y.[CS(=O)CC[C@H](N[*:1])C(=O)[*:2]].[Sar].[OC[C@H](Cc1ccccc1)N[*:1]]}$$$$V2.0) | 16.9% [at 6.83 µM] (inactive) | – |
| COc1ccc2c(c1O)-c1cc(O)cc3c1[C@@H](C2)N(C)CC3 | – | 29.9 µM (active) |
| C[C@]12CCC3C(CC[C@H]4C[C@H](O)CC[C@]34C)[C@@H]1CC[C@@H]2C(=O)CO (stereo partly specified) | – | inactive |
| c1ccc(C2CNCc3ccccc32)cc1 (stereo unspecified) | – | inactive |
| CO[C@@H]1C[C@@H](C[C@H]2CC[C@H](C)[C@@H]([C@@H](C)C(=O)O)O2)O[C@]2(O[C@](C)([C@H]3CC[C@@](C)(C4OC([C@H]5O[C@@](O)(CO)[C@H](C)C[C@@H]5C)C[C@@H]4C)O3)C[C@H]2C)[C@@H]1C (stereo partly specified) | – | inactive |
| COC(C/C=C/C=C/CC/C=C\CC(C)/C=C\C(=C/C(=O)O)CC(=O)O)/C(C)=C\C=C(/C)C(=O)O (stereo unspecified) | 8.89% [at 6.83 µM] (inactive) | – |
| O[C@@H]1CCCC[C@@H]1N1CCC(c2ccccc2)CC1 | – | inactive |

| SMILES | activity change, negative = inhibition | Potency |
| --- | --- | --- |
| CC(N)(COP(=O)(O)Oc1ccccc1)C(=O)O (stereo unspecified) | – | inactive |
| C=C1C(=O)O[C@@H]2C[C@@H](C)[C@@H]3C=CC(=O)[C@@]3(C)[C@@H](O)[C@H]12 | – | inactive |
| NC1(c2ccccc2Cl)CCCCC1=O (stereo unspecified) | – | inactive |
| O=C(O)CCC(CP(=O)(O)O)C(=O)O (stereo unspecified) | – | inactive |
| CC(=O)C1CCC2C3CCC4CC(C)(O)CCC4(C)C3CCC12C (stereo unspecified) | – | inactive |
| NCCc1cccc(O)c1 | – | inactive |
| C=CCN1C[C@H](C)N([C@H](c2ccc(C(=O)N(CC)CC)cc2)c2cccc(O)c2)C[C@H]1C | – | inactive |
| NCCCC[C@H](NC(=O)[C@H](Cc1ccccc1)NC(=O)[C@H](CCCN=C(N)N)NC(=O)[C@@H](N)Cc1ccc(O)cc1)C(N)=O | 9.11% [at 6.83 µM] (inactive) | – |
| CC1=C2CC3C(CC=C4C[C@@H](O)CC[C@@]43C)[C@@H]2CC[C@]12O[C@@H]1C[C@H](C)CN[C@H]1[C@H]2C (stereo partly specified) | – | inactive |
| CC(C)C[C@H](NC(=O)[C@H](Cc1ccccc1)NC(=O)CNC(=O)[C@H](CO)NC(=O)[C@@H](N)Cc1ccc(O)cc1)C(=O)N[C@H](C(=O)O)[C@H](C)O | 10.8% [at 6.83 µM] (inactive) | – |
| N#Cc1c(Oc2cccc(OS(=O)(=O)CCCC(F)(F)F)c2)cccc1C(F)(F)F | – | inactive |
| O=C1CSC(c2ccccc2Cl)c2cc(Cl)ccc2N1 (stereo unspecified) | – | inactive |
| COc1ccc(C(=O)O[C@H]2CC[C@@]3(C)C4CCC5[C@]6(O)C[C@H](O)[C@@]7(O)C(CN8C[C@@H](C)CC[C@H]8[C@@]7(C)O)[C@]6(O)C[C@@]53O[C@@]42O)cc1OC (stereo partly specified) | – | inactive |
| CC1(C)[C@@H](O)C[C@H]2[C@](C)(O)[C@@H]3CC[C@H]4[C@@H](O)[C@@]3(C[C@@H](O)[C@@]21O)C[C@@]4(C)O | – | inactive |
| CC[C@H](C)[C@H](NC(=O)[C@H](CCCN=C(N)N)NC(=O)[C@H](CCCN=C(N)N)NC(=O)[C@H](CC(C)C)NC(=O)[C@H](Cc1ccccc1)NC(=O)CNC(=O)CNC(=O)[C@@H](N)Cc1ccc(O)cc1)C(=O)O | 10.8% [at 6.83 µM] (inactive) | – |
| CCCC[C@@H](C)[C@@H](OC(=O)C[C@@H](CC(=O)O)C(=O)O)[C@H](C[C@@H](C)C[C@H](O)CCCC[C@@H](O)C[C@H](O)[C@H](C)N)OC(=O)C[C@H](CC(=O)O)C(=O)O | – | inactive |
| N[C@]1(C(=O)O)CC[C@@H](C(=O)O)C1 (racemic) | – | inactive |
| CCCCCCCCCCCCCCCCOC[C@@H](COP(=O)([O-])OCC[N+](C)(C)C)OC(C)=O | 5.71% [at 6.83 µM] (inactive) | – |
| C[C@@H]1O[C@H](C[N+](C)(C)C)C[C@@H]1O | – | inactive |
| CC(C)[C@H](NC(=O)[C@H](CCC(=O)O)NC(=O)[C@H](Cc1ccccc1)NC(=O)[C@H](C)NC(=O)[C@@H](N)Cc1ccc(O)cc1)C(=O)N[C@H](C(=O)NCC(N)=O)C(C)C | 2.64% [at 6.83 µM] (inactive) | – |

Reference: PubChem BioAssay (NCATS)
